# Bioassay records: PubChem BioAssay, National Center for Advancing Translational Sciences (NCATS)
# TGFb SMAD3 inh – qHTS for Inhibitors of TGF-b; Potency, µM (series often up to 46.1 µM), for inactives: at the highest dose activity, negative = inhibition, hits mostly inhibitors; HepG2 CAGA-GFP TGF-b/SMAD3 reporter, GFP fluorescence, 18 h; TGF-beta stimulated, 500 pg/mL final; 410,000 compounds, 1.2% hits; also: potency is read from the fitted curve at half-maximal effect; % is scaled to controls: 0 for no effect and ±100 for the full control effect; nearly all actives have a fitted effect of over 65% in size
#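 TGF-beta reporter screen: HEPG2 CAGA-GFP, 1% FBS, 500 pg/mL TGF-beta final, 18 h; per-cell GFP summed per well; curves fitted and categorized by class.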
# IL1B secr inh – qHTS for Inhibitors of Inflammasome Signaling: IL-1-beta AlphaLISA Primary Screen; 360,000 compounds, 4.7% hits; THP-1 LPS/ATP IL-1B secretion, AlphaLISA, 16 h; active compounds read low; AID 743279, 2014; activity change, % at 57.5 µM; in the data active = activity change below about -50%; inconclusive = mostly about -30% to -49%; also: % is scaled to controls: 0 for no effect and ±100 for the full control effect
#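 THP-1 cells pretreated 1 hr with compounds (up to 57.5 uM final), then stimulated with LPS (250 ng/mL final) plus ATP (1.25 mM final); secreted IL-1B measured by AlphaLISA after 16 hr, decreased signal indicating inhibition.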
# DT40 TDP1 no CPT – qHTS for Inhibitors of human tyrosyl-DNA phosphodiesterase 1 (TDP1): qHTS in cells in absence of CPT | DT40 Tdp1-/- hTDP1 cells, no CPT, ATP luminescence, 48 h | Potency, µM (series often up to 46.2 µM), for the others: top-dose activity change, negative = growth inhibition, actives largely listed as inhibitors | 420,000 compounds, 15% hits | AID 686978, 2013; also: potency is read from the fitted curve at half-maximal effect; % is scaled to controls: 0 for no effect and ±100 for the full control effect; nearly all actives have a fitted effect of over 55% in size
#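 DT40 Tdp1-/-;hTDP1 cells, no CPT (DMSO vehicle only), 400 cells/well; compounds pin-transferred; ≥48 hr, 37 °C; CellTiter-Glo 30 min RT dark, luminescence read.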
# ASM inhibitor – Inhibitors of Secretory Acid Sphingomyelinase (S-ASM): qHTS. 340,000 compounds, 0.006% hits. Potency, µM (titrated, usually from 57.5 µM), without a hit: at the top dose activity change, negative = inhibition, usual class: inhibitors. placental ASM, HMU-PC fluorogenic substrate, 60 min. Sphingomyelin phosphodiesterase (Homo sapiens), P17405; also: potency is read from the fitted curve at half-maximal effect
# Target sequence (P17405 47-631 limits assumed): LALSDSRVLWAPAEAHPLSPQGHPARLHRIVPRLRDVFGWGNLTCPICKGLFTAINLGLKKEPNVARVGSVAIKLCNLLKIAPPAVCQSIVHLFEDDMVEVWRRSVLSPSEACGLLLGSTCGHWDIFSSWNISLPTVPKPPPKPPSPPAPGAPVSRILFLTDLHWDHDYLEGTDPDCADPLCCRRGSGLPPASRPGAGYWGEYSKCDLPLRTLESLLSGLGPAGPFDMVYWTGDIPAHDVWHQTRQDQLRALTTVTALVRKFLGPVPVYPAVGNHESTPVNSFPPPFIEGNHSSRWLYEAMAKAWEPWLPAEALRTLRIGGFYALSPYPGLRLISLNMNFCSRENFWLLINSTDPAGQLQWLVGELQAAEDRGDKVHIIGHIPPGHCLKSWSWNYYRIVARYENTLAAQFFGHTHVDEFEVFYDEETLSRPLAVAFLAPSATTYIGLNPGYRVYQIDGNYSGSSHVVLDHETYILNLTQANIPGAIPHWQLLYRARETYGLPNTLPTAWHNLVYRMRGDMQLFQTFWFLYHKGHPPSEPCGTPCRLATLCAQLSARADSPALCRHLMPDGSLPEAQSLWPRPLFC
#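 Steps: dispense placental human ASM, pin compound, wait 10 min at room temperature, add HMU-PC0 substrate at 9 uM final, incubate 60 min at 37 °C, add stop solution raising pH to 10, read fluorescence.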
# HepG2 viability – qHTS for Inhibitors of TGF-b: Cytotox Counterscreen; Potency, µM (series often up to 46.1 µM), for the others: at the highest dose activity change, negative = cytotoxicity, hits mostly cytotoxic; AID 588856, 2011; 410,000 compounds, 0.76% hits; HepG2 CAGA-GFP viability, ATP luminescence, 18 h; also: potency is read from the fitted curve at half-maximal effect
#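 HepG2 CAGA-GFP cells (1000/well, DMEM with 1% FBS) received compound, then TGF-beta at 500 pg/mL final, and were incubated 18 hours at 37 degrees C. Viability was read by CellTiter-Glo luminescence. Media-only wells were set as complete cell-killing and DMSO as no toxicity.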
# TDP1 cell CPT – qHTS for Inhibitors of human tyrosyl-DNA phosphodiesterase 1 (TDP1): qHTS in cells in presence of CPT. chicken DT40 Tdp1-/-;hTDP1 cells + 20 nM CPT, ATP luminescence, 48 h. Potency, µM (titrated, usually from 46.2 µM), for inactives: at the top dose activity change, negative = growth inhibition, hits mostly inhibitors. 420,000 compounds, 12% hits. AID 686979, 2013; also: potency is read from the fitted curve at half-maximal effect; % is scaled to controls: 0 for no effect and ±100 for the full control effect; nearly all actives have a fitted effect of over 55% in size
#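 Chicken DT40 Tdp1-/- cells stably complemented with human TDP1 were seeded at 400 cells/well in medium containing 20 nM camptothecin, exposed to pin-transferred compounds, and grown at 37 °C for at least 48 hr. Viability was read as ATP luminescence.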
# An asterisk follows results filed as active; i = inactive; ? = inconclusive; . = not tested or not shown. Rows were chosen to be rich in hits. Some 19% of all compounds tested hit in one or more screens of this group. Unless noted, calls follow the shape of the dose curve; as a rule, active = well fitted curve in the direction sought with a large enough effect; inconclusive = small, poorly fitted or top-dose-only effect, or another doubt; inactive = no such curve, though single readings can be large; an effect the other way counts as inactive or inconclusive.
SMILES,TGFb SMAD3 inh,IL1B secr inh,DT40 TDP1 no CPT,ASM inhibitor,HepG2 viability,TDP1 cell CPT
COc1ccc(/C=C2/SC(=O)N(CCNC(=O)C3COc4ccccc4O3)C2=O)cc1 (stereo unspecified),?,7.7,20.6µM*,-1.6%,-30.9%,?
CCc1cc(=O)[nH]c(SCC(=O)N2CCOCC2)n1,-0.7%,5.3,-7.2%,4.4%,1.3%,-29.6%
Cc1noc(C)c1NC(=O)N(C)C[C@@H]1Oc2ncc(Br)cc2C(=O)N([C@H](C)CO)C[C@@H]1C,-1.4%,8.3,7.9%,.,-33.8%,3.3%
O=C(CN1CCN(CC(=O)Nc2ccccc2F)CC1)Nc1cccc(F)c1,28.6%,-9.9,-25.4%,-7.2%,-4.8%,-21.9%
COc1cccc(CNC(=O)CN(C)S(=O)(=O)c2ccc(Br)s2)c1,-17.5%,-20.5,-19.8%,-1.6%,-4.6%,2.4%
CC1CN(S(=O)(=O)c2cccc(C(=O)N(C)C3CCCCC3)c2)CC(C)O1 (stereo unspecified),-9.7%,38.2,10.3µM*,.,-2.6%,18.4µM*
COc1ccccc1NC(=S)N(CCCN(C)C)Cc1cc2cc3c(cc2[nH]c1=O)OCO3,4.1%,-22.8,-16.4%,29.0%,2.7%,-1.0%
CN1/C(=C\C=N\NC(=O)c2ccccc2Br)C(C)(C)c2ccccc21,0.0%,9.6,?,1.8%,-0.7%,-26.4%
CCCc1nnc(SCC(=O)NC2CC2)n1CC,6.5%,24.5,?,10.9%,-0.8%,-1.7%
COC(=O)c1ccc(CNC(=O)c2ccc(S(=O)(=O)N(C)c3ccccc3OC)cc2)cc1,?,0.0,?,-2.3%,-15.9%,?
CCc1nc2sc3ccccc3c(=O)c2c(=O)n1Cc1ccc(OC)cc1,?,.,?,-14.8%,1.2%,?
CCOc1ccc(NC(=O)/C=C\C(=O)N(c2ccc(C(C)C)cc2)C(C(=O)NCc2ccco2)c2ccc(F)cc2)cc1 (stereo unspecified),?,.,13µM*,.,-41.4%,5.17µM*
NC(=O)C1(N2CCCCC2)CCN(CC(=O)Nc2ccccc2Sc2ccccc2)CC1,?,-78.6*,?,-2.3%,-43.7%,?
C=CCOc1c(Br)cc(/C=C2\SC(=Nc3ccccc3)NC2=O)cc1OC,?,-0.1,20.6µM*,-13.9%,15.8µM*,?
Cc1cc(C)c2c(N)c(C(=O)N/N=C/c3cccnc3)sc2n1,-18.9%,.,?,81.1%,18.2%,-39.6%
COc1ccc(-n2cc(-c3ccccc3)c3c(NN4CCOCC4)ncnc32)cc1,-12.2%,-85.4*,16.4µM*,2.5%,-37.0%,?
CCOC(=O)N1CCC(NC(=O)c2cc(COc3ccc(F)cc3Cl)on2)CC1,7.1%,0.0,-9.6%,-0.1%,4.2%,-15.4%
CCOc1ccc(NC(=O)C(=O)NCCN2CCN(C(=O)c3ccc(C)cc3)CC2)cc1,13.3%,-1.5,-27.0%,-2.8%,3.1%,-16.7%
Cn1c2c(c3cnc4cc(Cl)ccc4c31)CN(Cc1ccc(Cl)cc1)CC2,-0.5%,.,7.08µM*,.,0.3%,7.94µM*
COc1ccc(CNC(=O)C2CCN(c3nc4ccc(C)cc4[nH]3)CC2)cc1,-10.7%,.,10.3µM*,.,-28.8%,?
COc1cc(/C=N/NC(=O)c2cccc([N+](=O)[O-])c2)cc(OC)c1O,1.6%,-4.0,?,-1.1%,-16.4%,-22.7%
COCCC(=O)N1CCC(Oc2ccc(C(=O)NC3CCCCC3)cc2)CC1,22.1%,16.0,-8.6%,7.1%,1.9%,-22.1%
O=C(Nc1c2c(nn1-c1ccc(Cl)cc1)CS(=O)(=O)C2)c1ccc(Br)cc1,?,.,16.4µM*,.,-15.3%,23.1µM*
CCOC(=O)c1oc2cc(O)cc(O)c2c(=O)c1OCc1ccccc1,?,34.2,16.4µM*,-7.0%,-32.6%,18.4µM*
CCCCN(C)C(=S)Nc1ccc(Oc2ccccc2)cc1,-26.6%,0.0,?,0.3%,-15.2%,-24.5%
SMILES,TGFb SMAD3 inh,IL1B secr inh,DT40 TDP1 no CPT,ASM inhibitor,HepG2 viability,TDP1 cell CPT
NC(=O)C1CCN(c2oc(/C=C/c3ccc(F)cc3)nc2S(=O)(=O)c2ccccc2)CC1,1.8%,-25.6,12.4%,i,1.2%,-10.7%
CC[C@]12CCCN3CCc4c(n(c5ccccc45)C(=O)C1)[C@@H]32,-3.6%,16.2,6.51µM*,0.4%,-18.9%,5.6%
CCC1C(C#N)=C(SCC(N)=O)NC2=C1C(=O)CC(C)(C)C2 (stereo unspecified),-4.9%,14.9,-20.7%,160.6%,0.8%,?
Cc1ccc(S(=O)(=O)c2nc(-c3ccccc3)oc2N2CCCCCC2)cc1,-15.2%,.,20.6µM*,.,-18.2%,23.1µM*
Cc1c(Cl)cccc1-n1nc(C)c2c(C)cc(=O)n(CC(=O)N3CCCc4ccccc43)c21,-17.1%,.,4.61µM*,.,-30.5%,14.6µM*
O=C(Nc1ccccc1N1CCN(C(=O)c2ccccc2)CC1)c1ccc(Br)o1,-21.2%,-0.6,20.6µM*,-0.7%,4.2%,?
Cc1ccccc1CN1C(=O)C(C)Sc2ccc(-c3ccco3)cc21 (stereo unspecified),-0.9%,63.6,?,.,-30.7%,?
O=C(NC(=S)Nc1ccccc1N1CCN(C(=O)c2ccccc2)CC1)c1ccccc1F,?,i,18.4µM*,-1.6%,0.0%,16.4µM*
